The results in this text go back to PubChem BioAssay.

Where “and” joins values, the source holds several entries; their conditions need not be identical. Equal values may be shown once. For part of these data: Entries with a potency or affinity are not part of this list.

A short description of one experiment: blockers of polyQ-driven CASP3 activation – cell-based (AID 1583). As to conditions: polyglutamine-induced caspase-3 activation, cell assay; stronger effect = higher value;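 tested at 10 µM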.
The inhibition is the relative decrease from the control value, in per cent. For the compound `CC(=O)CCC1C2=NC(=C\C3=NC(=C(/C)C4=NC(C)(C5[N-]/C(=C\2C)C(C)(CCC(=O)NCC(C)OP(=O)(O)O[C@@H]2[C@@H](CO)OC(n6cnc7cc(C)c(C)cc76)[C@@H]2O)C5CC(N)=O)C(C)(CC(N)=O)C4CCC(N)=O)/C(C)(CC(N)=O)C3CCC(N)=O)/C1(C)C.[CH2-][C@H]1OC(n2cnc3c(N)ncnc32)[C@H](O)[C@@H]1O.[Co+2]` (some centres not stated), the inhibition was determined as 55.6%.
On the same count and under the same terms, the result for `Fc1ccc(C(c2ccccc2)(c2ccccc2F)n2ccnc2)cc1` (configuration not stated) reads -9.56% and 14%; that for `CC(C)[C@@H](C)/C=C/[C@@H](C)C1CC[C@H]2/C(=C/C=C3\C[C@@H](O)CC[C@@H]3C)CCC[C@]12C` (some centres not stated), 63.6%; that for `COc1cccc(C(=O)c2ccccc2O)c1O`, -4.26%.

A further experiment is described as follows: yeast 75Q aggregation reduction – 75Q-TubU reporter (AID 1593). As to conditions: Yeast 75Q polyglutamine aggregation reporter.
Regarding `CC(=O)CCC1C2=NC(=C\C3=NC(=C(/C)C4=NC(C)(C5[N-]/C(=C\2C)C(C)(CCC(=O)NCC(C)OP(=O)(O)O[C@@H]2[C@@H](CO)OC(n6cnc7cc(C)c(C)cc76)[C@@H]2O)C5CC(N)=O)C(C)(CC(N)=O)C4CCC(N)=O)/C(C)(CC(N)=O)C3CCC(N)=O)/C1(C)C.[CH2-][C@H]1OC(n2cnc3c(N)ncnc32)[C@H](O)[C@@H]1O.[Co+2]` (some centres not stated), the score turned out to be 1.56.
For the compound `Fc1ccc(C(c2ccccc2)(c2ccccc2F)n2ccnc2)cc1` (configuration not stated), the score was 1.45 and 0.36.
The same measure, in the same setting: as for `CC(C)[C@@H](C)/C=C/[C@@H](C)C1CC[C@H]2/C(=C/C=C3\C[C@@H](O)CC[C@@H]3C)CCC[C@]12C` (some centres not stated), the figure is 0.42; as for `COc1cccc(C(=O)c2ccccc2O)c1O`, 0.2.

A further experiment in a line: restoration of touch response, mutant HTT neurons – whole organism, C. elegans mechanosensory neurons, N-terminal huntingtin (AID 1599). To be noted: C. elegans polyQ-huntingtin mechanosensory neurons, stronger effect = higher value.
As to `CC(=O)CCC1C2=NC(=C\C3=NC(=C(/C)C4=NC(C)(C5[N-]/C(=C\2C)C(C)(CCC(=O)NCC(C)OP(=O)(O)O[C@@H]2[C@@H](CO)OC(n6cnc7cc(C)c(C)cc76)[C@@H]2O)C5CC(N)=O)C(C)(CC(N)=O)C4CCC(N)=O)/C(C)(CC(N)=O)C3CCC(N)=O)/C1(C)C.[CH2-][C@H]1OC(n2cnc3c(N)ncnc32)[C@H](O)[C@@H]1O.[Co+2]` (some centres not stated), the rescue above control was 0.82.
In the case of `Fc1ccc(C(c2ccccc2)(c2ccccc2F)n2ccnc2)cc1` (configuration not stated), the rescue above control was 12 and 6.65.
With `CC(C)[C@@H](C)/C=C/[C@@H](C)C1CC[C@H]2/C(=C/C=C3\C[C@@H](O)CC[C@@H]3C)CCC[C@]12C` (some centres not stated), the rescue above control came out at 5.3.
Still for that read-out and setting: as for `COc1cccc(C(=O)c2ccccc2O)c1O`, the figure is 0.
